Screening results as filed in PubChem.
An excerpt weighted towards active compounds, which were near 19% of everything screened.
CHX counter: Cycloheximide Counterscreen for Small Molecule Inhibitors of Shiga Toxin. max response, %. 12% of 300,000 active. cell reporter, cycloheximide protein synthesis inhibition counterscreen; in the data active = max response mostly above about 13%, no sharp cut-off; inactive = mostly below about 14%; note: read at 38.3 µM for the half of the compounds with a filed dose; 0% is about no effect
Pf growth 96h: Primary qHTS for delayed death inhibitors of the malarial parasite plastid, 96 hour incubation; P. falciparum luciferase reporter growth, 96 h; Potency, µM (titrated, usually from 28.7 µM), for the others: at the highest dose activity change, negative = inhibition, hits mostly inhibitors; 6.9% of 320,000 active; note: potency is the fitted concentration of half-maximal effect; % is set by controls: 0 for no effect and ±100 for the full control effect
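Readout is luminescence from an integrated firefly luciferase in P. falciparum. Red cells, 2% hematocrit and 0.05% parasitemia final, were cultured with compound through two parasite generations (96 hours) at 37 C, 5% CO2.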
Shiga toxin inh: A qHTS for Small Molecule Inhibitors of Shiga Toxin. Vero cells, Shiga toxin protein synthesis inhibition reporter. inhibition, % at 38.7 µM. 9.2% of 290,000 active. AID 2315, 2010; in the data active = inhibition mostly above about 28%, no sharp cut-off; inactive = mostly below about 43%; note: 0% is about no effect
Lassa entry inh: qHTS for Inhibitors of binding or entry into cells for Lassa Virus; Lassa virus pseudotype entry inhibition, cell reporter; AID 540256, 2011; 1.2% of 300,000 active; Potency, µM (titrated, usually from 37.9 µM), for the others: at the top dose activity change, negative = inhibition, hits mostly inhibitors; calls by dose curve; tested in HEK293 cells; note: potency is the fitted concentration of half-maximal effect; % is set by controls: 0 for no effect and ±100 for the full control effect; nearly all actives have a fitted effect of over 50% in size
Marburg entry inh: qHTS for inhibitors of binding or entry into cells for Marburg Virus; AID 540276, 2011; Potency, µM (top dose mostly 37.8 µM), without a hit: at the top dose activity change, negative = inhibition, most hits filed as inhibitors; 1.8% of 300,000 active; Marburg virus pseudotyped entry inhibition, cell reporter; calls by dose curve; tested in HEK293 cells; note: potency is the fitted concentration of half-maximal effect; % is set by controls: 0 for no effect and ±100 for the full control effect
Pf growth 48h: Primary qHTS for delayed death inhibitors of the malarial parasite plastid, 48 hour incubation; P. falciparum luciferase growth in erythrocytes, 48 h; Potency, µM (titrated, usually from 28.7 µM), for the others: at the top dose activity change, negative = inhibition, usual class: inhibitors; 5.9% of 310,000 active; AID 504832, 2011; note: potency is the fitted concentration of half-maximal effect; % is set by controls: 0 for no effect and ±100 for the full control effect
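Read-out is firefly luciferase luminescence from an integrated reporter in P. falciparum, so falling signal marks reduced parasite growth. Infected erythrocytes were at 2% hematocrit and 0.1% parasitemia (final) in Albumax-supplemented RPMI 1640.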
The depositor's hits bear a star; ? = inconclusive; / = not tested or not shown; [ ] = another dose, or the depositor's remark. Unless noted, calls come from the whole dose curve; as a rule, active = well fitted inhibition curve with a large enough effect; inconclusive = small, poorly fitted or top-dose-only effect, or another doubt; inactive = no such curve, though single readings can be large or run the other way.

SMILES	CHX counter	Pf growth 96h	Shiga toxin inh	Lassa entry inh	Marburg entry inh	Pf growth 48h
O=C(N/N=C/c1cn(Cc2ccccc2)c2ccccc12)c1ccncc1	16.8	0.0%	-4.9	?	?	?
CC(C)c1ccc(C(C(=O)NC2CCCCC2)N(C(=O)c2ccccn2)c2cccnc2)cc1 (centres undefined)	5.0	?	-17.7	?	?	10.4µM*
O=C(c1cn(-c2ccccc2)nc1-c1ccc(F)cc1)N1CCOCC1	15.7	10.5%	23.4	-12.0%	1.2%	-3.5%
Cc1nc(-c2ccccc2)cs1	1.9	7.0%	-16.1	-21.1%	-9.6%	/
C[C@@H]1C=CCCO[C@]12C(=O)N(Cc1ccc(Br)cc1)c1cccc(Br)c12	/	/	/	/	7.2%[14.2 µM]	/
O=C(C1=NC2=C(CCCC2)CC1)C1CCCCN1 (centres undefined)	/	/	/	/	2.8%[46.1 µM]	/
Cc1ccccc1C(=O)NCC(=O)Nc1ccccc1C(F)(F)F	-1.3	36.9%	2.9	6.4%[46.1 µM]	4.7%[46.1 µM]	-12.7%
Cc1ccc(CN2C(=O)c3ccccc3Sc3ccc(C(=O)NCCCN4CCOCC4)cc32)cc1	1.9	43.9%	-17.1	?	/	11.7µM*
O=C(NCC(c1ccco1)N1CCCC1)c1ccccc1F (centres undefined)	6.4	/	-7.6	0.6%	2.3%	3.8%
COc1cccc(-c2nc(CS(=O)(=O)CC(=O)Nc3c(C)cccc3C)c(C)o2)c1	-3.7	?	1.6	/	2.4%	?
CC(=O)c1cnc2ncnn2c1C	-3.3	-0.7%	-12.2	1.6%	3.5%	26.6%
Cc1noc(C)c1COc1ccccc1C(=O)N1CCN(S(=O)(=O)c2ccccc2C(F)(F)F)CC1	/	?	/	-10.9%	-4.1%	14.7µM*
CCCCNC(=O)c1onc(CS(=O)(=O)c2ccccn2)c1C(=O)NCCCC	/	14.7µM*	/	/	/	?
Cc1ccc(-n2cc(CN3CCC(O)(c4ccccn4)CC3)c(-c3ccc(F)cc3)n2)cc1	0.6	2.33µM*	21.3	?	3.98µM*	4.65µM*
CCOC(=O)C(CCCOc1ccccc1C)C(=O)OCC	3.8	9.28µM*	-6.3	-2.4%	11.2%	-21.7%
CS(=O)(=O)c1ccc(Cl)c(NC(=O)CCCSc2ccccc2)c1	-4.1	-14.4%	10.7	?	6.1%[46.1 µM]	-5.6%
CC(C)CCN=CC1=C(O)CC(c2ccccc2)CC1=O (centres undefined)	28.9*	17.4%	52.6	-0.8%	-2.0%[46.1 µM]	-7.2%
CCOc1ccc(NC(=O)C(c2ccccn2)N(C(=O)CCl)c2ccc(OC)cc2)cc1 (centres undefined)	54.9*	?	76.8*	28.5%	?	-79.3%
CC1CC=C(c2ccccc2)C(=S)N1 (centres undefined)	-1.9	?	10.7	20.4%	-0.7%[46.1 µM]	-22.9%
Cc1oc(-c2ccccc2Cl)nc1CS(=O)CC(=O)NCCCN1CC(C)CC(C)C1 (centres undefined)	-2.3	?	-7.8	/	/	5.9%
COC1CCCCC1Nc1cc(C)cc(C)c1 (centres undefined)	-3.6	13.1µM*	-14.4	-16.3%	4.0%	/
O=C1CC(NNC(=O)c2ccccc2)C(=O)N1 (centres undefined)	-1.5	-11.2%	-9.7	-4.9%	-23.7%	?
CCOc1ccc(C2=CS/C(=C(\C#N)c3nnc4n3CCCCC4)N2CC)cc1	1.3	-3.4%[5.75 µM]	-12.0	?	?	?
O=C(Nc1nc(-c2ccccn2)cs1)C1CCCC1	57.4*	?	99.6*	26.6%	7.6%[46.1 µM]	?
Cc1ccc(C(=O)N(CC(=O)NC2CCCC2)c2ccc3c(c2)OCCO3)s1	9.7	13.1µM*	-17.8	/	/	-15.1%
SMILES	CHX counter	Pf growth 96h	Shiga toxin inh	Lassa entry inh	Marburg entry inh	Pf growth 48h
COc1ccc(S(=O)(=O)NCc2ccccn2)cc1Br	-0.9	-16.6%	13.9	-2.2%[46.1 µM]	-5.9%[46.1 µM]	?
CN(C)c1ccc(N/C=C/C(=O)c2ccccc2)cc1	27.6*	/	77.8*	6.51µM*	?	-37.6%
Cn1nccc1C(=O)Nc1ccn(C23CC4CC(CC(C4)C2)C3)n1	44.5*	62.5%	68.1*	-29.9%	?	37.5%
O=C(COc1ccccc1)NNC(=O)c1ccc(Cl)cc1	/	?	/	/	/	-21.0%
CCOC(=O)c1sc2nc3c(cc2c1N)COC(C(C)C)C3 (centres undefined)	56.9*	142.2%	157.5*	?	-22.7%	158.2%
Nn1c(SCC(=O)Nc2ccccc2F)nnc1-c1cccnc1	-3.6	35.9%	-2.0	-19.6%	?	13.8%
CCOc1cc(CNCCO)cc(Br)c1OCc1ccccc1Cl	-3.4	11.7µM*	-18.3	?	15.8µM*	10.4µM*
